{"source": "PubChem BioAssay (NCI)", "note": "Compounds without any hit were thinned out: in the full panel of roughly 83,000, 20% have a hit.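 Activity criterion: percent growth below 10, measured after cells in 96-well plates were exposed to a single compound concentration for 48 hours.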 The source made the active and inactive calls.", "data": [{"tested_on": "RPMI-8226 leukemia", "test": "NCI-60 one-dose screen, 48 h (100 = growth as untreated, 0 = no growth, -100 = all killed)", "settings": "10 µM unless noted", "description": "Growth inhibition of the RPMI-8226 human tumor cell line is measured as a screen for anti-cancer activity. Cells are grown in 96 well plates and exposed to the test compound for 48 hours. Compounds are tested at a single concentration, which is 10^-5 M for most compounds. The reported endpoint is percent growth (GI% or GIPRCNT), where numbers from 0 - 100% represent growth inhibition, and numbers from -100% - 0 represent cell death. For example, a value of 40 represents 60% growth inhibition. A value of 0 means no net growth occurred over the course of the experiment. A value of -40 indicates 40% of cells at the beginning of the experiment died by the end of the experiment. A value of -100 means all cells are dead at the end of the experiment.\nNCI-60 Human Tumor Cell Lines Screen was performed using the standard one-dose NCI protocol, which is described in more detail at https://dtp.cancer.gov/discovery_development/nci-60/default.htm.\nCompounds with GIPRCNT values below 10 were considered active. Activity score was based on GIPRCNT using the following formula: […]\nScore is 0 for GIPRCNT values of 100 or above, 50 for GIPRCNT values of 0, and 100 for GIPRCNT values of -100.", "values": [{"molecule": "C#C[C@@]1(O)[C@@H](CO)O[C@@H](n2cc(-c3ccco3)c3c(N)ncnc32)[C@@H]1O", "growth": "80.3% (inactive)"}, {"molecule": "Nc1cccc(C(=O)Nc2ccc3c(O)c(N=Nc4ccc(N=Nc5ccc(S(=O)(=O)O)cc5)cc4)c(S(=O)(=O)O)cc3c2)c1", "growth": "98.2% (inactive)"}, {"molecule": "C/C(=N/Nc1nc2ccccc2n1C)c1ccccn1", "growth": "-17.5% (active)"}, {"molecule": "CCCCC(=O)Nc1c(C(=O)Nc2ccccc2)sc2nc3c(cc12)C(OC(=O)CCCC)CCC3", "note": "(stereo not given)", "growth": "48.9% (inactive)"}, {"molecule": "COC(=O)c1ccc2c(c1)NC(=O)[C@@H]1CCCN21", "growth": "96.6% (inactive)"}, {"molecule": "O=C1Nc2ccc(Br)cc2/C1=N\\N=C/c1cn(Cc2ccccc2)c2ccccc12", "growth": "95.9% (inactive)"}, {"molecule": "CCCn1c2cc(OCc3cn(-c4ccc(Cl)cc4)nn3)ccc2c2ccnc(C)c21", "growth": "23.3% (inactive)"}, {"molecule": "Nc1ccccc1NC(=O)c1ccc(CSc2nc(N3CCOCC3)c3cccn3n2)cc1", "growth": "-4.81% (active)"}, {"molecule": "COc1ccc2cc(/C=C3\\N=C(c4cc(OC)c(OC)c(OC)c4)OC3=O)c(OC)nc2c1", "growth": "104% (inactive)"}, {"molecule": "Nc1ccc(C2=NN(C(=O)c3cc(-c4ccc(Cl)cc4)nc4ccccc34)C(c3ccccc3)C2)cc1", "note": "(stereo not given)", "growth": "8.12% (active)"}, {"molecule": "CN1CCN(S(=O)(=O)O[C@@H]2C(=O)N(c3cc4c5ccccc5ccc4c4ccccc34)[C@H]2c2ccc(F)cn2)CC1", "growth": "79.7% (inactive)"}, {"molecule": "Nc1ccc(C(=O)Nc2cccc(C(=O)Nc3ccc4c(O)c(N=Nc5ccc(N=Nc6ccc(S(=O)(=O)O)cc6)cc5)c(S(=O)(=O)O)cc4c3)c2)cc1", "growth": "103% (inactive)"}, {"molecule": "CCc1c(C(=O)N[C@@H](C(=O)OCc2ccccc2)C(C)O)[nH]c2ccc(Cl)cc12", "note": "(stereo not given in full)", "growth": "82.7% (inactive)"}, {"molecule": "O=C1CCC23OC(c4ccccc4N12)C(O)C(O)C3O", "note": "(stereo not given)", "growth": "103% (inactive)"}, {"molecule": "COC(=O)c1nc(-c2ccccc2)oc1S(=O)(=O)n1nc(-c2ccccc2)cc1N", "growth": "57.1% (inactive)"}, {"molecule": "C#CCN(CCCOc1ccc(Cl)cc1Cl)CCCSC(=O)CCCCCN1/C(=C\\C=C2/CCCC(/C=C/C3=[N+](CCCCCC(=O)[O-])c4ccccc4C3(C)C)=C2Cl)C(C)(C)c2ccccc21", "growth": "-22.6% (active)"}, {"molecule": "CN1CC=C(c2cc(NC(=O)Nc3ccc(Oc4ccnc(NC(=O)C5CC5)c4)c(F)c3)cc(C(F)(F)F)c2)CC1", "growth": "-28% (active)"}, {"molecule": "CSc1nc(-c2ccc(F)cc2)c(C#N)c(N2CCOCC2)n1", "growth": "89.2% (inactive)"}, {"molecule": "O=C(CCCCCCCCC(=O)Nc1cccc(C2=NCCN2)c1)Nc1cccc(C2=NCCN2)c1", "growth": "78.6% (inactive)"}, {"molecule": "Cc1cc(C)cc(Nc2nccc(-c3c(-c4ccc(F)cc4)ncn3C3CCNCC3)n2)c1", "growth": "-3.31% (active)"}, {"molecule": "C=C1C(=O)O[C@H]2[C@H]1CC/C(COC(=O)/C=C/c1cccnc1)=C\\CC[C@@]1(C)O[C@@H]21", "growth": "2.83% (active)"}, {"molecule": "CCOc1ccccc1C(=O)/C=C/c1cc2ccccc2[nH]c1=O", "growth": "-12.1% (active)"}, {"molecule": "COc1cc(-c2csc(NC(=O)Nc3ccc(Cl)cc3)n2)cc(OC)c1OC", "growth": "8.27% (active)"}, {"molecule": "COc1ccc(Cc2nc(C#N)c(N3CCN(c4ccc(F)cc4)CC3)o2)cc1", "growth": "93.3% (inactive)"}, {"molecule": "N#Cc1c(-c2ccc(F)cc2)nc(N/N=C/c2c[nH]c3ccccc23)nc1N1CCOCC1", "growth": "33.5% (inactive)"}, {"molecule": "COc1ccc2[nH]c(=O)c(/C=C/C(=O)/C=C/c3ccc(O)c(OC)c3)cc2c1", "growth": "-18.5% (active)"}, {"molecule": "O=C(Nc1ccccc1)NS(=O)(=O)c1c[nH]c(=S)[nH]c1=O", "growth": "103% (inactive)"}, {"molecule": "O=C(CCCC(=O)Nc1ccc(-n2nnc3cc(Cl)c(Cl)cc32)cc1)Nc1ccc(-n2nnc3cc(Cl)c(Cl)cc32)cc1", "growth": "81.1% (inactive)"}, {"molecule": "C#C[C@@]1(O)[C@@H](CO)O[C@@H](n2ccc3c(N)ncnc32)[C@@H]1O", "growth": "4.21% (active)"}, {"molecule": "O=c1[nH]nc(-c2ccc(Br)cc2)c2sc(NC(=S)Nc3ccc(Cl)cc3)nc12", "growth": "101% (inactive)"}, {"molecule": "COc1cc(NC(=O)COc2cc(C)nc3ccc(OC)cc23)cc(OC)c1", "growth": "81.3% (inactive)"}, {"molecule": "COc1ccc(-c2cc(-c3nnc(SCC(=O)Nc4ccc(/C(C)=N\\O)cc4)o3)c3ccccc3n2)cc1", "growth": "99% (inactive)"}, {"molecule": "O=C(CCl)N1CCCc2ccccc21", "growth": "102% (inactive)"}, {"molecule": "CC(=O)Oc1c2c(nc3c1c1ccccc1n3Cc1ccccc1)-c1ccccc1C2", "growth": "73.3% (inactive)"}, {"molecule": "O=C(O)C(C(=O)O)c1cccc2ccccc12", "growth": "109% (inactive)"}, {"molecule": "COc1ccc(-c2cc(C(=O)N3N=C(c4ccc(N)cc4)CC3c3ccc(OC)cc3)c3cc(OC)ccc3n2)cc1", "note": "(stereo not given)", "growth": "16.9% (inactive)"}, {"molecule": "COc1ccccc1-c1ccc2nc(NC(=O)Nc3cc(C(F)(F)F)cc(C(F)(F)F)c3)sc2c1", "growth": "-15.9% (active)"}, {"molecule": "Cn1nc(C(F)(F)F)c(-c2cc(C(F)(F)F)cc(C(F)(F)F)c2)c1-c1ccc(OCc2ccc(Cl)cc2)cc1O", "growth": "-14.5% (active)"}, {"molecule": "CC(=O)O[C@@H]1C[C@]2(C)[C@H]3[C@H](O)C[C@@H]4C5=CC(C)(C)CC[C@]5(C)CC[C@@]4(C)[C@]3(C)CC[C@H]2C(C)(C)[C@H]1O", "growth": "124% (inactive)"}, {"molecule": "C=C(C)[C@@H]1CC[C@]2(C(=O)N=C=S)CC[C@]3(C)[C@H](CC[C@@H]4[C@@]5(C)CCC(=O)C(C)(C)[C@@H]5CC[C@]43C)[C@@H]12", "growth": "16.1% (inactive)"}]}]}
